# Read-outs that look alike come from different tables or passages of the source.
# Experiments:
# Design in all cases: species or system human, MV4-11 + K-562 + COLO205 + SK-N-BE2 + OVCAR-8
# IRAK3 = details: read-out: apparent Kd, compound concentrations: 100 nM and 1000 nM (sheet 'Samples'), n = 1
# TESK1 = details: read-out: apparent Kd, compound concentrations: 100 nM and 1000 nM (sheet 'Samples'), n = 1
# TNIK = details: read-out: apparent Kd, compound concentrations: 100 nM and 1000 nM (sheet 'Samples'), n = 1
# ABCD3 = details: read-out: apparent Kd, n = 1
# COX5A = details: read-out: apparent Kd, n = 1
# DCTPP1 = details: read-out: apparent Kd, n = 1
# STK26 = details: read-out: apparent Kd, n = 1
# CDK2 = details: read-out: apparent Kd, compound concentrations: 100 nM and 1000 nM (sheet 'Samples'), n = 1
# CDK5 = details: read-out: apparent Kd, n = 1
# LIMK2 = details: read-out: apparent Kd, compound concentrations: 100 nM and 1000 nM (sheet 'Samples'), n = 1
# MTOR = details: read-out: apparent Kd, n = 1
# PTK2B = details: read-out: apparent Kd, n = 1
# PTK2 = details: read-out: apparent Kd, n = 1
# PIK3CA = details: read-out: apparent Kd, compound concentrations: 100 nM and 1000 nM (sheet 'Samples'), n = 1
# ADCK1 = details: read-out: apparent Kd, n = 1
# ADRBK1 = details: read-out: apparent Kd; compound concentrations:100 nM and 1000 nM (sheet 'Samples'); n = 1
# MAP2K2 = details: read-out: apparent Kd, n = 1
# STK3 = details: read-out: apparent Kd, n = 1
# CDK1 = details: read-out: apparent Kd, n = 1
# [1] = compound concentrations:100 nM and 1000 nM (sheet 'Samples')
smiles,measurement,setting,value
COc1cc(Nc2nccc(N3CCC(NC(=O)c4cccc(C#N)c4)C3)n2)cc(OC)c1OC (centres unmarked) [GSK1379751A],potency estimated from few doses,IRAK3; CATDS: 0.26615341135904602,0.51 µM
COc1cc(Nc2ccnc3cc(-c4ccncc4)ccc23)cc(OC)c1OC.Cl [GW494610A],potency estimated from few doses,TESK1; CATDS: 2.92896642952412E-2,0.549 µM
same,potency estimated from few doses,TNIK; CATDS: 2.73925679017063E-2,0.689 µM
CCn1cc(-c2ccnc3[nH]c(-c4cccc(CN(C)C)c4)cc23)c(-c2ccc(NC(=O)N(C)C)cc2)n1 [GSK1070916],potency estimated from few doses,ABCD3; [1],1.97 µM
Nc1nc(-c2ccc3c(N)n[nH]c3c2)cc(N2CCCCC2)n1 [GSK2228768A],potency estimated from few doses,COX5A; [1],1.06 µM
same,potency estimated from few doses,DCTPP1; [1],1.72 µM
same,potency estimated from few doses,STK26; [1],1.33 µM
CC(C)c1nc(-c2cccc(NS(=O)(=O)c3ccccc3)c2)c(-c2ccnc(Nc3ccc4c(c3)CN(C)CC4)n2)s1 [GSK1649598A],potency estimated from few doses,CDK2; CATDS: 1.6681675288379799E-2,0.614 µM
same,potency estimated from few doses,"CDK5; compound concentrations: 100 nM and 1000 nM (sheet 'Samples'), CATDS: 2.0487115884267999E-2",0.353 µM
same,potency estimated from few doses,LIMK2; CATDS: 3.5211660098846E-2,0.116 µM
same,potency estimated from few doses,TESK1; CATDS: 9.9245429656874704E-2,0.0242 µM
same,potency estimated from few doses,TNIK; CATDS: 1.2157872123198099E-2,2.17 µM
CCc1nc(-c2cccc(N(C)S(=O)(=O)c3ccccc3)c2)c(-c2ccnc(Nc3ccc(N4CCN(C(C)=O)CC4)nc3)n2)s1 [GSK1645895A],potency estimated from few doses,"ABCD3; compound concentrations: 100 nM and 1000 nM (sheet 'Samples'), CATDS: 0.16057119825567601",1.31 µM
O=C1N=C(NCc2cccs2)SC1Cc1ccc2ncccc2c1 (centres unmarked) [RO4629078-000],potency estimated from few doses,"MTOR; compound concentrations: 100 nM and 1000 nM (sheet 'Samples'), CATDS: 1.0012071697909601E-2",0.667 µM
same,potency estimated from few doses,"PTK2B; compound concentrations: 100 nM and 1000 nM (sheet 'Samples'), CATDS: 1.78994015869859E-2",0.211 µM
same,potency estimated from few doses,"PTK2; compound concentrations: 100 nM and 1000 nM (sheet 'Samples'), CATDS: 1.61758600761754E-2",0.25 µM
COc1cc(Nc2nccc(N3CCC(NC(=O)C4COc5ccccc5O4)C3)n2)cc(OC)c1OC (centres unmarked) [GSK1379761A],potency estimated from few doses,IRAK3; CATDS: 0.29618099534974801,0.9 µM
Cl.Oc1cccc(Nc2ccnc3cc(-c4ccncc4)ccc23)c1 [GW494601A],potency estimated from few doses,TNIK; CATDS: 2.0441514499226199E-2,1.28 µM
Cc1cccc(-c2cc(-c3c[nH]nc3-c3ccccn3)ccn2)c1 [GW679395X],potency estimated from few doses,ABCD3; [1],1.2 µM
same,potency estimated from few doses,MTOR; [1],0.501 µM
O=C1N=C(NCCc2cccc(Cl)c2)S/C1=C\c1ccc2ncccc2c1 [RO4509201-000],potency estimated from few doses,"DCTPP1; compound concentrations: 100 nM and 1000 nM (sheet 'Samples'), CATDS: 5.6638769409894603E-2",1.59 µM
same,potency estimated from few doses,PIK3CA; CATDS: 0.11246138422507899,0.274 µM
COc1cccc(-n2ncc3c(N/N=C/c4ccc(C(=O)NCCN(C)C)cc4)ncnc32)c1.Cl [GW784307A],potency estimated from few doses,"ADCK1; compound concentrations: 100 nM and 1000 nM (sheet 'Samples'), CATDS: 3.1344375728913298E-2",0.9 µM
same,potency estimated from few doses,"COX5A; compound concentrations: 100 nM and 1000 nM (sheet 'Samples'), CATDS: 2.84173796904106E-2",1.28 µM
same,potency estimated from few doses,IRAK3; CATDS: 2.7757665118228601E-2,1.41 µM
O=C1N=C(NCc2ccccc2Cl)S/C1=C\c1ccc2ncccc2c1 [RO4506917-000],potency estimated from few doses,PIK3CA; CATDS: 0.16964202934765399,0.283 µM
COc1ccc(Nc2nccc(N3CCC(NC(=O)Nc4ccc5c(c4)OCO5)C3)n2)cc1 (centres unmarked) [GSK1379745A],potency estimated from few doses,"ABCD3; compound concentrations: 100 nM and 1000 nM (sheet 'Samples'), CATDS: 3.9996680208342399E-2",1.5 µM
same,potency estimated from few doses,TESK1; CATDS: 7.4775560770701202E-2,0.51 µM
CS(=O)(=O)CCNCc1ccc(-c2ccc3ncnc(Nc4ccc(OCc5cccc(F)c5)c(C(F)(F)F)c4)c3c2)o1 [GW576484X],potency estimated from few doses,"ABCD3; compound concentrations: 100 nM and 1000 nM (sheet 'Samples'), CATDS: 5.3363712768055301E-2",1.7 µM
same,potency estimated from few doses,"MTOR; compound concentrations: 100 nM and 1000 nM (sheet 'Samples'), CATDS: 9.7740197678702595E-2",0.599 µM
NC(=O)c1cccc(Nc2nccc(Nc3cccc4[nH]ncc34)n2)c1 [GW782612X],potency estimated from few doses,IRAK3; CATDS: 4.1377048408479999E-2,0.891 µM
Cc1cccc(Nc2nc(NCCN)ncc2C(N)=O)c1 [GSK1292139B],potency estimated from few doses,TNIK; CATDS: 7.7542557386304695E-2,1.14 µM
O=C1N=C(NCCc2ccccc2F)S/C1=C\c1ccc2ncccc2c1 [RO4498483-000],potency estimated from few doses,PIK3CA; CATDS: 0.16167463298299301,0.268 µM
COc1ccccc1CNC1=NC(=O)/C(=C/c2ccc3ncccc3c2)S1 [RO4503315-000],potency estimated from few doses,"DCTPP1; compound concentrations: 100 nM and 1000 nM (sheet 'Samples'), CATDS: 6.8298728287036994E-2",1.39 µM
CS(=O)(=O)Cc1ccc(Nc2nccc(-c3c(-c4cccc(NC(=O)C5CCCCC5)c4)nn4ncccc34)n2)cc1 [GSK350559A],potency estimated from few doses,ABCD3; [1],1.58 µM
same,potency estimated from few doses,ADRBK1,1.69 µM
same,potency estimated from few doses,MAP2K2; [1],1.55 µM
same,potency estimated from few doses,STK3; [1],1.92 µM
CN(C)Cc1ccc(-c2ccc3c(Nc4ccc(Oc5ccccn5)cc4)ccnc3c2)o1 [GW567148X],potency estimated from few doses,"PTK2B; compound concentrations: 100 nM and 1000 nM (sheet 'Samples'), CATDS: 2.12691468378991E-2",0.83 µM
same,potency estimated from few doses,"PTK2; compound concentrations: 100 nM and 1000 nM (sheet 'Samples'), CATDS: 2.1089063317390098E-2",0.85 µM
CN1CCN(Cc2ccc(-c3ccc4c(Nc5ccc(Oc6ccccn6)cc5)ccnc4c3)o2)CC1 [GW567140X],potency estimated from few doses,"MAP2K2; compound concentrations: 100 nM and 1000 nM (sheet 'Samples'), CATDS: 3.1784212717953002E-2",2.09 µM
O=S(=O)(CCOCc1ccc(-c2ccc3ncnc(Nc4ccc(OCc5cccc(F)c5)c(Cl)c4)c3c2)o1)c1ccccc1 [GW615311X],potency estimated from few doses,"MTOR; compound concentrations: 100 nM and 1000 nM (sheet 'Samples'), CATDS: 4.7570184263153799E-2",0.527 µM
same,potency estimated from few doses,"STK26; compound concentrations: 100 nM and 1000 nM (sheet 'Samples'), CATDS: 2.23099896492461E-2",2.34 µM
same,potency estimated from few doses,"STK3; compound concentrations: 100 nM and 1000 nM (sheet 'Samples'), CATDS: 2.3351352966808198E-2",2.07 µM
Fc1cc(Cl)ccc1Nc1ccnc2cc(-c3ccc(CN4CCOCC4)o3)ccc12 [GW560109X],potency estimated from few doses,TNIK; CATDS: 4.94410528213204E-2,2.05 µM
CN1CCN(Cc2ccc(NC(=O)Nc3ccc(N(C)c4ccnc(Nc5ccc(CS(C)(=O)=O)cc5)n4)cc3)cc2)CC1.Cl [GW827654A],potency estimated from few doses,"ADCK1; compound concentrations: 100 nM and 1000 nM (sheet 'Samples'), CATDS: 3.6113243316098803E-2",1.52 µM
COc1cc2ncn(-c3cc(OCCCc4ccccc4)c(C(N)=O)s3)c2cc1OC [GSK205189A],potency estimated from few doses,PTK2B; [1],0.642 µM
same,potency estimated from few doses,PTK2; [1],0.678 µM
Nc1ncc(-c2cn[nH]c2)c2scc(-c3ccc4c(c3)CCN4C(=O)Cc3ccccc3)c12 [GSK2593067A],potency estimated from few doses,"STK3; compound concentrations: 100 nM and 1000 nM (sheet 'Samples'), CATDS: 6.6601304210445203E-2",1.19 µM
N#Cc1cccc(Nc2nccc(-c3cnn4ncccc34)n2)c1 [GW778894X],potency estimated from few doses,ADCK1; [1],2.05 µM
same,potency estimated from few doses,CDK1; [1],1.24 µM
same,potency estimated from few doses,CDK2; CATDS: 2.8219089282239498E-2,0.194 µM
same,potency estimated from few doses,CDK5; [1],0.669 µM
CN1CCc2ccc(Nc3nccc(-c4c(-c5cccc(NC(=O)c6c(F)cccc6F)c5)nc5ccccn45)n3)cc2C1.Cl [GSK1010829B],potency estimated from few doses,"STK3; compound concentrations: 100 nM and 1000 nM (sheet 'Samples'), CATDS: 3.0039466965453999E-2",2.17 µM
CC(C)c1nc(-c2cccc(NS(=O)(=O)c3c(F)cccc3F)c2F)c(-c2ccnc(Nc3ccc(N4CCOCC4)nc3)n2)s1 [GSK2008607A],potency estimated from few doses,"CDK1; compound concentrations: 100 nM and 1000 nM (sheet 'Samples'), CATDS: 1.7444638533949799E-2",2.41 µM
same,potency estimated from few doses,CDK2; CATDS: 2.0277618916634502E-2,1.32 µM
same,potency estimated from few doses,"CDK5; compound concentrations: 100 nM and 1000 nM (sheet 'Samples'), CATDS: 2.5832908266049601E-2",0.668 µM
same,potency estimated from few doses,LIMK2; CATDS: 2.06856155254838E-2,1.24 µM
same,potency estimated from few doses,TESK1; CATDS: 2.61955130991521E-2,0.646 µM

# From article PMC11062922 (Nature Chemical Biology, 2023)
